Source: PubChem BioAssay (EPA / NIEHS)
Inconclusive results are not listed. The source made the active and inactive calls. Rule for the calls, unless noted: active = hit-call score of the fitted dose curve at least 0.9, where 1 is the maximum; inactive = score below 0.9.

What was measured:
[1] = molecular target: Glucocorticoid receptor (Homo sapiens) (UniProt P04150); assay: ATG_GR_TRANS: Attagene TRANS-FACTORIAL HepG2 Assay for human Glucocorticoid Receptor (GR) (AID 2282978; active = hit-call score of the fitted dose curve at least 0.9, where 1 is the maximum;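 note: activators score as hits since higher reporter transcript over DMSO is fitted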); conditions: HepG2 Attagene TRANS GR reporter, mRNA transcription
Glucocorticoid receptor (Homo sapiens), sequence (P04150 whole entry, looked up, the tested form may be a part): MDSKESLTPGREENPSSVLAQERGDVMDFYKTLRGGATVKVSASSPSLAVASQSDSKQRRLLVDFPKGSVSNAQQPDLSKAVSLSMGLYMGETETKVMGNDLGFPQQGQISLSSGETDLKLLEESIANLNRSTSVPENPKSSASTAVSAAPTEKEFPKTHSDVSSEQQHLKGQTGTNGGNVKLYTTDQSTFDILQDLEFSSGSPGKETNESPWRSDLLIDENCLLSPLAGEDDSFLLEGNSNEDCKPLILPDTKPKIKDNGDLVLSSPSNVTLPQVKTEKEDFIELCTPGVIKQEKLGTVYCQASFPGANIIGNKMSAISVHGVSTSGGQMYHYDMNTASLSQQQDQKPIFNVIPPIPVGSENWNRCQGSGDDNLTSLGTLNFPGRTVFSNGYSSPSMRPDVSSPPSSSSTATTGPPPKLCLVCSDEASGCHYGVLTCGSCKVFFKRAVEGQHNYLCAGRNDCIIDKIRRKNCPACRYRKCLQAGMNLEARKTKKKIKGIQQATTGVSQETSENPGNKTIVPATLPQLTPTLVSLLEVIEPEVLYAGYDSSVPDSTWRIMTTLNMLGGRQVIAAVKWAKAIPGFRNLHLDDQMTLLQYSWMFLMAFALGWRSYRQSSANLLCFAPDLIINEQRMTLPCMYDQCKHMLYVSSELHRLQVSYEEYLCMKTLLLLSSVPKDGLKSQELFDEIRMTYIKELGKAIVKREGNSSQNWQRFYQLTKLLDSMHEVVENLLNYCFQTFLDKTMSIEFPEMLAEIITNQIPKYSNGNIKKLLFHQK
Procedure, shortened: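 HepG2 cells transiently transfected with multiplexed reporter units in which chimeric NR-GAL4 proteins drive GAL4-UAS reporters; 24 h compound exposure. Reporter mRNA measured by RT-PCR, 6-FAM labelling, HpaI digestion and capillary electrophoresis; gain-of-signal fitted versus DMSO.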

[2] = molecular target: Bile acid receptor (Homo sapiens) (UniProt Q96RI1); assay: ATG_FXR_TRANS: Attagene TRANS-FACTORIAL HepG2 Assay for Farnesoid X Receptor (FXR) (AID 2282979; active = hit-call score of the fitted dose curve at least 0.9, where 1 is the maximum;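 note: hits raise reporter mRNA above DMSO so AC50 marks FXR activation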); conditions: HepG2 Attagene TRANS FXR-GAL4 reporter transcription
Bile acid receptor (Homo sapiens), sequence (Q96RI1 whole entry, looked up, the tested form may be a part): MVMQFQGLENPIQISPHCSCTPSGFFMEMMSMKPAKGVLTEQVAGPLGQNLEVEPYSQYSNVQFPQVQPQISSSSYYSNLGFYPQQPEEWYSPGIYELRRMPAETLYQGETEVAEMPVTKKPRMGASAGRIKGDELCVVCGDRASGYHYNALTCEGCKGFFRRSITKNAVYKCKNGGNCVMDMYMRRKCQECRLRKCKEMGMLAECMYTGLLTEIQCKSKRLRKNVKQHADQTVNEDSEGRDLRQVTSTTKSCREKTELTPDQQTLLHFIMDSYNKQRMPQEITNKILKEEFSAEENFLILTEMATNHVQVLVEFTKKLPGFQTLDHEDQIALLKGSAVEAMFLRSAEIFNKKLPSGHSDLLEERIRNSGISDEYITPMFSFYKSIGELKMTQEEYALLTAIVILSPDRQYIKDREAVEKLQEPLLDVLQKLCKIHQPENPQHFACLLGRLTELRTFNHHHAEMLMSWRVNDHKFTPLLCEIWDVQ
Procedure, shortened: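 After 24 h chemical treatment of transfected HepG2 cells, GAL4-UAS reporter transcripts driven by an exogenous FXR-GAL4 fusion were measured by RT-PCR and capillary electrophoresis. Increases over DMSO were fitted.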

[3] = ATG_M_32_TRANS: Attagene TRANS-FACTORIAL HepG2 Assay for M32 Transcription Factor (Internal Marker) (AID 2282984; active = hit-call score of the fitted dose curve at least 0.9, where 1 is the maximum;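 note: transcript level of a background control reporter unit measured by RT-PCR and capillary electrophoresis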); conditions: HepG2 Attagene TRANS M32 internal marker reporter
Procedure, shortened: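 Internal background reporter in transfected HepG2: after 24 h chemical exposure, RNA reverse-transcribed, reporter cDNA amplified, fluorescently labelled and HpaI-cut, then sized by capillary electrophoresis. Gain of signal fitted against DMSO control.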

[4] = molecular target: Nuclear receptor subfamily 4 group A member 2 (Homo sapiens) (UniProt P43354); assay: ATG_NURR1_TRANS: Attagene TRANS-FACTORIAL HepG2 Assay for human Nuclear Receptor Related Protein 1 (NURR1) (AID 2282985; active = hit-call score of the fitted dose curve at least 0.9, where 1 is the maximum); conditions: HepG2 Attagene TRANS reporter, mRNA readout
Procedure, shortened: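 Reporter transcript induction, measured by RT-PCR with fluorescent labelling, HpaI digestion and capillary electrophoresis, after 24 hr dosing of human HepG2 cells transiently expressing an exogenous NR-Gal4 fusion with GAL4-UAS-driven reporters; DMSO as baseline.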

[5] = molecular target: Transcriptional activator Myb (Homo sapiens) (UniProt P10242); assay: ATG_Myb_CIS: Attagene CIS-FACTORIAL HepG2 Assay for human Myeloblastosis (Myb) Proto-Oncogene Transcription Factor (AID 2282986); conditions: HepG2 Attagene CIS-FACTORIAL Myb reporter transcription; actives raise or lower the signal
Transcriptional activator Myb (Homo sapiens), sequence (P10242 whole entry, looked up): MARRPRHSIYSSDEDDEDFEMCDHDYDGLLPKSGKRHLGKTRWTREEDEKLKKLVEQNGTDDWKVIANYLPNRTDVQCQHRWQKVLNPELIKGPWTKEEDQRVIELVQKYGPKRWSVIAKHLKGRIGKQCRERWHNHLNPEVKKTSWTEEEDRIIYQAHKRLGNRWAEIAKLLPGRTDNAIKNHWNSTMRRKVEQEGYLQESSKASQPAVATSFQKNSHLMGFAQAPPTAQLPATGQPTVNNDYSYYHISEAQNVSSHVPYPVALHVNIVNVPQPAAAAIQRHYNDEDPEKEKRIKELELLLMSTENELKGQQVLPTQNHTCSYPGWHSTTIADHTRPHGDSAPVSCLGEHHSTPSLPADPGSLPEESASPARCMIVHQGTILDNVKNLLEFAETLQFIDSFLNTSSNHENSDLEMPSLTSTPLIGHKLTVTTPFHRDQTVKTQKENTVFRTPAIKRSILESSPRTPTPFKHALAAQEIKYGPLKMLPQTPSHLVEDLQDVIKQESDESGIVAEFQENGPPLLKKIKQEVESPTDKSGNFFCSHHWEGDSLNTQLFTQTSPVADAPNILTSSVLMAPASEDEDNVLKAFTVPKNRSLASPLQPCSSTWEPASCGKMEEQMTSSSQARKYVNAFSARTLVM
Procedure, shortened: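 HepG2 cells were transiently transfected with cis-regulated multiple reporter transcription units reflecting endogenous Myb activity, then exposed to compound for 24 hours. Reporter mRNA was measured by RT-PCR with capillary electrophoresis; bidirectional fitting versus DMSO baseline.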

[6] = molecular target: Nuclear respiratory factor 1 (Homo sapiens) (UniProt Q16656); assay: ATG_NRF1_CIS: Attagene CIS-FACTORIAL HepG2 Assay for human Nuclear Respiratory Factor 1 (NRF1) Orphan Gene (AID 2282987); conditions: HepG2 NRF1 cis-element reporter, Attagene multiplex; actives raise or lower the signal
Nuclear respiratory factor 1 (Homo sapiens), sequence (Q16656 whole entry, looked up): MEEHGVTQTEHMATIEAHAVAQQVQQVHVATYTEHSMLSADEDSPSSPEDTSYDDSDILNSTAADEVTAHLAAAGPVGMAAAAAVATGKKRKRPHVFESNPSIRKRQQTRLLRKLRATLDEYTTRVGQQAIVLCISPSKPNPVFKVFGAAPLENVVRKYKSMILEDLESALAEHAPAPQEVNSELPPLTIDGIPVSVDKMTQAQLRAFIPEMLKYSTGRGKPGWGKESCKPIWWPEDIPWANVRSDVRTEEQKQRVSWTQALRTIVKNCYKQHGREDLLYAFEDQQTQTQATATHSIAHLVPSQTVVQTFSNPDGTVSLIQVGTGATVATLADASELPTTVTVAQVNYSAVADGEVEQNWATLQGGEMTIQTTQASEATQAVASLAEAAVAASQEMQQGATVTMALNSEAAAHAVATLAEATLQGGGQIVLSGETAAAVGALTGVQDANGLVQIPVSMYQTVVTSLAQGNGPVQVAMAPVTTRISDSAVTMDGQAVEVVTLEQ
Procedure, shortened: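 HepG2 cells transiently transfected with multiple reporter transcription units under cis-regulatory promoter control, so endogenous transcription-factor activity is read. After 24 h compound exposure, reporter mRNA quantified by RT-PCR, fluorescent labelling, HpaI digestion and capillary electrophoresis; bidirectional fitting versus DMSO.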

[7] = ATG_NFI_CIS: Attagene CIS-FACTORIAL HepG2 Assay for human Nuclear Factor I (NFI) (AID 2282989); conditions: HepG2 cis-regulatory reporter, NFI response element transcription; actives raise or lower the signal
Procedure, shortened: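 Reporter transcripts were measured by RT-PCR with fluorescent primer extension and capillary electrophoresis 24 h post-treatment. HepG2 cells carried transiently transfected cis-regulated reporter constructs reporting endogenous factor activity; gain or loss fitted against DMSO baseline.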

[8] = molecular target: Myc proto-oncogene protein (Homo sapiens) (UniProt P01106); assay: ATG_Myc_CIS: Attagene CIS-FACTORIAL HepG2 Assay for human Myelocytomatosis (Myc) Proto-Oncogene Transcription Factor (AID 2282990); conditions: HepG2, Attagene cis-reporter transcription factor activity; actives raise or lower the signal
Myc proto-oncogene protein (Homo sapiens), sequence (P01106 whole entry, looked up, the tested form may be a part): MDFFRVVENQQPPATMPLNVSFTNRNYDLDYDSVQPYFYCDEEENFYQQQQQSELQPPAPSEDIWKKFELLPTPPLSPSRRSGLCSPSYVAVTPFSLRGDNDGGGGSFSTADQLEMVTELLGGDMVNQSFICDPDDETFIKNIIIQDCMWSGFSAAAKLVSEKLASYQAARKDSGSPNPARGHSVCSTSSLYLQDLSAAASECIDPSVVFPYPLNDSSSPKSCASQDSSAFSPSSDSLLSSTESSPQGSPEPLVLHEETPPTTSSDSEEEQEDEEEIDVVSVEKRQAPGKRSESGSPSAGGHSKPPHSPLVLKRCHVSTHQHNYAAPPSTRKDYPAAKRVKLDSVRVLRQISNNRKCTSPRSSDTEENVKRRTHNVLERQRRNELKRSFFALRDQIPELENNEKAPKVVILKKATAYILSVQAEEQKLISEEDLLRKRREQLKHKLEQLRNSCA
Procedure, shortened: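 After 24 h chemical treatment of HepG2 cells carrying multiplexed cis-regulated reporter constructs, reporter transcripts quantified by RT-PCR and capillary electrophoresis of fluorescent fragments. Gain or loss fitted against DMSO baseline.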

[9] = ATG_NF_kB_CIS: Attagene CIS-FACTORIAL HepG2 Assay for human Nuclear Factor Kappa B (NF-kB) (AID 2282991); conditions: HepG2 Attagene cis-factorial NF-kB reporter mRNA; actives raise or lower the signal
Procedure, shortened: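 HepG2 cells transiently transfected with multiplexed cis-element reporter units measuring endogenous transcription factor activity; reporter mRNA read 24 h after dosing by RT-PCR, fluorescent labelling, HpaI digestion and capillary electrophoresis. Bidirectional fit against DMSO baseline.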

[10] = ATG_NRF2_ARE_CIS: Attagene CIS-FACTORIAL HepG2 Assay for human Nuclear Factor Erythroid 2 Related Factor 2 (NFR2) response to Antioxidant Response Elements (ARE) (AID 2282992); conditions: HepG2 Attagene ARE/NRF2 reporter, transcription factor activity; actives raise or lower the signal
Procedure, shortened: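 Endogenous transcription factor activity read out as reporter transcript levels (RT-PCR plus capillary electrophoresis, fluorescence) in transiently transfected HepG2 cells. Measured at 24 h after dosing; gain or loss of signal fitted versus DMSO.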

[11] = ATG_Oct_MLP_CIS: Attagene CIS-FACTORIAL HepG2 Assay for human Octamer-Binding Transcription Factor (Oct) (AID 2282993); conditions: HepG2 Attagene cis-factorial Oct reporter, mRNA; actives raise or lower the signal
Procedure, shortened: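 Readout is reporter transcript level from RT-PCR with fluorescent primer extension and capillary electrophoresis, fitted in both directions against DMSO. Transfected HepG2 reporter units report endogenous factor activity after 24 h dosing.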

[12] = molecular target: Cellular tumor antigen p53 (Homo sapiens) (UniProt P04637); assay: ATG_p53_CIS: Attagene CIS-FACTORIAL HepG2 Assay for human p53 Transcription Factor (AID 2282994); conditions: HepG2 p53 cis-element reporter, Attagene mRNA; actives raise or lower the signal
Cellular tumor antigen p53 (Homo sapiens), sequence (P04637 whole entry, looked up): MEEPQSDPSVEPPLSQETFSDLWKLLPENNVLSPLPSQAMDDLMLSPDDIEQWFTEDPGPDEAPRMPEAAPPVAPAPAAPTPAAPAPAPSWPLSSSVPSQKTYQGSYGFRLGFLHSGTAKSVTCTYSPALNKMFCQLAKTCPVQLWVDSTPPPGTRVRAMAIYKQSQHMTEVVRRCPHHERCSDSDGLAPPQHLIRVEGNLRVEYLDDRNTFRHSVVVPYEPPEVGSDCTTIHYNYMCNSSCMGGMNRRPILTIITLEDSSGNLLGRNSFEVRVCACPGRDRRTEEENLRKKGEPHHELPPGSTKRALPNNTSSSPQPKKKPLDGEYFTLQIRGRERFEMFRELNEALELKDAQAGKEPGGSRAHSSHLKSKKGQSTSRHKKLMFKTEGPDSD
Procedure, shortened: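 Endogenous p53 activity read in transiently transfected HepG2 from a cis-element-driven reporter transcript after 24 h exposure. RNA reverse-transcribed, PCR-amplified, fluorescently labelled and sized by capillary electrophoresis; gain or loss fitted against DMSO baseline.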

[13] = BSK_3C_TissueFactor: BioMAP Diversity Plus: 3C Assay for Tissue Factor Biomarker Activity (AID 2282997); conditions: BioMAP 3C HUVEC, tissue factor biomarker readout; actives raise or lower the signal
Procedure, shortened: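 In this endothelial system, HUVEC are treated for 24 h and Tissue Factor is assessed by ELISA, normalised to DMSO.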

[14] = BSK_3C_uPAR: BioMAP Diversity Plus: 3C Assay for Urokinase-type plasminogen activator receptor (uPAR) Biomarker Activity (AID 2282998); conditions: BioMAP 3C HUVEC, uPAR biomarker ELISA; actives raise or lower the signal
Procedure, shortened: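 Cell-surface uPAR on HUVEC (3C system) read by ELISA at 24 h post-treatment, with DMSO as baseline and fitting in both directions. Parallel cultures stained with SRB to flag overt cytotoxicity.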

[15] = BSK_3C_VCAM1: BioMAP Diversity Plus: 3C Assay for Vascular cell adhesion molecule 1 (VCAM1) Biomarker Activity (AID 2282999); conditions: BioMAP 3C HUVEC, VCAM1 ELISA, cytokine-stimulated; actives raise or lower the signal
Procedure, shortened: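 Activity fitted in both directions relative to DMSO, with ELISA measurement of the surface marker on primary HUVEC (3C) at 24 h post-treatment; parallel SRB staining (0.1% SRB, TCA-fixed, 560 nm) flagged overt cytotoxicity.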

[16] = molecular target: Oxysterols receptor LXR-beta (Homo sapiens) (UniProt P55055); assay: ATG_LXRb_TRANS: Attagene TRANS-FACTORIAL HepG2 Assay for human Liver X Receptor beta (LXRb) (AID 2282981; active = hit-call score of the fitted dose curve at least 0.9, where 1 is the maximum); conditions: HepG2 Attagene TRANS GAL4-LXRb reporter, mRNA
Oxysterols receptor LXR-beta (Homo sapiens), sequence (P55055 whole entry, looked up, the tested form may be a part): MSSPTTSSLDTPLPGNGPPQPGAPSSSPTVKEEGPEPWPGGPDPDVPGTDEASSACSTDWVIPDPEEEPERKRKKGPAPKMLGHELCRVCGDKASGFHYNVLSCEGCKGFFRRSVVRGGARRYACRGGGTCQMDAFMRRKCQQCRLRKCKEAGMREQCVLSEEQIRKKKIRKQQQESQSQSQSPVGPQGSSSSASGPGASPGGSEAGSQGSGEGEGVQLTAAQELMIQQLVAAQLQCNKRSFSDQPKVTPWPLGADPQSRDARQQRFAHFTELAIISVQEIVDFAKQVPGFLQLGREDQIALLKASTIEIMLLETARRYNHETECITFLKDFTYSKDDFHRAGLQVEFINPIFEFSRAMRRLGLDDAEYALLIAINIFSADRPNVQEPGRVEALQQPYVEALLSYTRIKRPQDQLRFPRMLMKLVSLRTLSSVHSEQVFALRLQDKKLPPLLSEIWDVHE
Procedure, shortened: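 After 24 h chemical treatment of transfected HepG2 cells carrying exogenous NR-Gal4 chimeras, reporter mRNA was quantified by fluorescent RT-PCR and capillary electrophoresis; activity taken as increase over DMSO controls.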

[17] = molecular target: Hepatocyte nuclear factor 4-alpha (Homo sapiens) (UniProt P41235); assay: ATG_HNF4a_TRANS: Attagene TRANS-FACTORIAL HepG2 Assay for human Hepatocyte Nuclear Factor 4 alpha (HNF4a) (AID 2282982; active = hit-call score of the fitted dose curve at least 0.9, where 1 is the maximum); conditions: HepG2 HNF4a transactivation reporter, mRNA readout
Hepatocyte nuclear factor 4-alpha (Homo sapiens), sequence (P41235 whole entry, looked up, the tested form may be a part): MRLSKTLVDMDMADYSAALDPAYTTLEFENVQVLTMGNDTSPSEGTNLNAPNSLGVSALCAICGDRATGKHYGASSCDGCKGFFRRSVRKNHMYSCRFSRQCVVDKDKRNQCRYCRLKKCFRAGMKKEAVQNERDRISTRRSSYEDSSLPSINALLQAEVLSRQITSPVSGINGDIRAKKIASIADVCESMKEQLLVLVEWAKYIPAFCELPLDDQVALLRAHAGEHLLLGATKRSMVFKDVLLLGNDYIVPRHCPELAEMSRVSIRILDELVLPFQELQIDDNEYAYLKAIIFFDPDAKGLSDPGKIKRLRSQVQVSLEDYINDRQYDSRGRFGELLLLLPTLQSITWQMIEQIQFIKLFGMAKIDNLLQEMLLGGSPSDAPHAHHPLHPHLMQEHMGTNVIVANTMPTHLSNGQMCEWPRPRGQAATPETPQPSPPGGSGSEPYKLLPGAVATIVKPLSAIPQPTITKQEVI
Procedure, shortened: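 Activity of an exogenous HNF4a–Gal4 fusion scored as induced GAL4-UAS reporter transcripts after 24 h chemical exposure of transfected human HepG2 cells. Read-out via RT-PCR with 6-FAM labelling and capillary electrophoresis; rise over DMSO baseline.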

[18] = ATG_M_06_TRANS: Attagene TRANS-FACTORIAL HepG2 Assay for M06 Transcription Factor (Internal Marker) (AID 2282983; active = hit-call score of the fitted dose curve at least 0.9, where 1 is the maximum); conditions: HepG2 Attagene TRANS M06 internal marker reporter
Procedure, shortened: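 Multi-reporter-transfected HepG2, 24 h treatment; reporter transcripts quantified via RT-PCR, primer-extension labelling and CE. DMSO-normalized gain-of-signal fit.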

[19] = molecular target: Oxysterols receptor LXR-alpha (Homo sapiens) (UniProt Q13133); assay: ATG_LXRa_TRANS: Attagene TRANS-FACTORIAL HepG2 Assay for human Liver X Receptor alpha (LXRa) (AID 2282980; active = hit-call score of the fitted dose curve at least 0.9, where 1 is the maximum); conditions: HepG2 Attagene TRANS reporter, LXRa transactivation
Oxysterols receptor LXR-alpha (Homo sapiens), sequence (Q13133 whole entry, looked up, the tested form may be a part): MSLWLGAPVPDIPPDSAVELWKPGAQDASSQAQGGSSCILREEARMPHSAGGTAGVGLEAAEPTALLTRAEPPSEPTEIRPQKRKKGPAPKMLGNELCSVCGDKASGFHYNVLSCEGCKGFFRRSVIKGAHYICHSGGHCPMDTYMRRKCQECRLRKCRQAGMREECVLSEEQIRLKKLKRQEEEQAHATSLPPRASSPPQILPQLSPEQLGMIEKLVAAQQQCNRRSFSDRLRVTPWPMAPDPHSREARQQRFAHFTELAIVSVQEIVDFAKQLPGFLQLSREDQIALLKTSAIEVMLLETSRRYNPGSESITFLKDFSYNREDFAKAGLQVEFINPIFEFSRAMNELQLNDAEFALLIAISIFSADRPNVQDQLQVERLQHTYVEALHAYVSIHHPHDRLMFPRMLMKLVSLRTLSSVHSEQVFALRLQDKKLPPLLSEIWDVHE
Procedure, shortened: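 In this multiplexed TRANS system, compounds act on HepG2 cells carrying GAL4-UAS reporter units and a receptor-GAL4 fusion for 24 h. Induced reporter RNA is amplified, fluorescently labelled and sized by capillary electrophoresis, with DMSO as baseline.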

Measured: AC50

O=C(O)CCC(F)(F)C(F)(F)C(F)(F)C(F)(F)C(F)(F)C(F)(F)C(F)(F)F
active: [10] 94.9 µM | [12] 204 µM
not listed: [16] | [17] | [18] | [19]
inactive: all other assays above

C=C(C)C(=O)OCC(F)(F)C(F)(F)C(F)(F)C(F)F
not listed: [1] | [14] | [19]
inactive: all other assays above

O=C(O)C(F)(F)C(F)(F)C(F)(F)C(F)(F)C(F)(F)C(F)(F)C(F)F
active: [10] 100 µM
not listed: [1] | [14] | [17] | [19]
inactive: all other assays above

CC(O)C#CC(C)O (stereo not given)
inactive: [2] | [19] | [18] | [3] | [4] | [5] | [11]
active: [17] 151 µM | [6] 143 µM | [7] 127 µM | [8] 53.3 µM | [9] 84 µM | [10] 24.9 µM | [12] 167 µM

Brc1ccccn1
not listed: [1] | [13] | [14] | [15] | [19]
inactive: all other assays above

CCCCCCCCCCCCC[N+](C)(C)Cc1ccccc1
active: [10] 4.37 µM
not listed: [1] | [4] | [13] | [14] | [15] | [17] | [19]
inactive: all other assays above

C#CC(O)CCC (stereo not given)
not listed: [1] | [13] | [14] | [15] | [17] | [19]
inactive: all other assays above

CC1=CCC2C(=O)OC(=O)C2C1 (stereo not given)
inactive: [2] | [19] | [5] | [6] | [7] | [8] | [9] | [10] | [11] | [12]

O=C(O)C(F)(F)C(F)(F)C(F)(F)C(=O)O
not listed: [1] | [4] | [19]
inactive: all other assays above

C[C@]12CC[C@H]3C(=CCc4cc(O)ccc43)[C@@H]1CCC2=O
not listed: [1] | [9] | [14]
inactive: all other assays above

CCC(Cc1c(I)cc(I)c(N)c1I)C(=O)O (stereo not given)
active: [8] 148 µM | [10] 47 µM
not listed: [1] | [3] | [4] | [13] | [14] | [15] | [17]
inactive: all other assays above

OCC(F)(F)C(F)(F)C(F)(F)CO
not listed: [2] | [3] | [14] | [16] | [17] | [19]
inactive: all other assays above

CCCCCCCCn1sc(Cl)c(Cl)c1=O
active: [5] 20.4 µM | [10] 6.58 µM | [12] 11.1 µM
not listed: [2] | [13] | [14] | [15] | [17] | [19]
inactive: all other assays above

CC(=O)CCC(C)C
inactive: [1] | [16] | [5] | [6] | [7] | [8] | [9] | [10] | [11] | [12]

CCOCN(C(=O)CS(=O)(=O)O)c1c(C)cccc1CC
not listed: [1] | [13] | [14] | [15]
inactive: all other assays above

CC1=CCC(=O)O1
not listed: [1] | [13] | [14] | [15] | [19]
inactive: all other assays above

FC(F)(F)C(F)(F)C(F)(F)C(F)(F)C(F)(F)C(F)(F)C(F)(F)CCI
active: [10] 30.6 µM
not listed: [1] | [14] | [19]
inactive: all other assays above

O=C(Cl)C(F)(F)C(F)(F)C(F)(F)C(F)(F)C(F)(F)C(F)(F)C(F)(F)F
active: [4] 38.9 µM | [10] 49 µM
not listed: [1] | [3] | [17]
inactive: all other assays above
